# FBW7 activator – activators of human E3 ligase FBW7. AlphaScreen FBW7–phospho-cyclin E peptide binding, activator screen. AID 1259310. actives 0.13% (n = 650,000). Q969H0. normalized activity (activation), % at 26.1 µM; in the data active = normalized activity above about 1.9%;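 also: purified mutant Fbw7 with reduced substrate affinity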
# TEAD-YAP inh – TEAD-YAP interaction inhibition | HEK-TIYL cells, TEAD-Gal4/YAP UAS-luciferase luminescence | inhibition, % at 9.12 µM | actives 1.4% (n = 640,000) | AID 1259422; in the data active = inhibition above about 32%;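 also: 0% = median of test compound wells and 100% = reference inhibitor wells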
# GPR151 activ – activators of human GPR151; Q8TDV0; PathHunter beta-arrestin GPR151 cells, luminescence; activation, % at 11.2 µM; actives 1% (n = 650,000); in the data active = activation above about 4.9%;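 also: 0% = median of compound wells and 100% = cells with positive control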
# MITF inh – blocks human microphthalmia-associated transcription factor; inhibition, % at 2.6 µM; actives 0.91% (n = 650,000); O75030; AlphaScreen MITF homodimerization, bead proximity signal; in the data active = inhibition above about 50%;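 also: 0% = vehicle wells with protein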
# Target sequence (O75030 whole entry, looked up): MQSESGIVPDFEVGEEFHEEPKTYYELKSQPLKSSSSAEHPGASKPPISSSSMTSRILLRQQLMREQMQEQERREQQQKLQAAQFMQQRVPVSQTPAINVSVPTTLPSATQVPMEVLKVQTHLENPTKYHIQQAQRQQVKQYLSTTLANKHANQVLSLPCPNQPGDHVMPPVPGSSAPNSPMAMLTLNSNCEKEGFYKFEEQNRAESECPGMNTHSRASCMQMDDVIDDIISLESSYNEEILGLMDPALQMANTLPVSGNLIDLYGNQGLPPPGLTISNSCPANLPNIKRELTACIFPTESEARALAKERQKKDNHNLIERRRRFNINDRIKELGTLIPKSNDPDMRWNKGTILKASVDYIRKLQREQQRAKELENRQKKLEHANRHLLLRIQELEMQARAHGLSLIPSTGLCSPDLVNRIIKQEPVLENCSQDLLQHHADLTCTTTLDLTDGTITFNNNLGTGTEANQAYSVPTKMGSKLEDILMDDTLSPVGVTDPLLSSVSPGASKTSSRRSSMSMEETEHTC
# GPR151 confirm – confirmation of human GPR151 activators. shares compounds with GPR151 activ. GPR151 PathHunter beta-arrestin cells, luminescence, 90 min; % of EA-reagent control over plate median. activation, % at 11.2 µM. 6,700 tested, under 10 active;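 active = mean percent activation across replicates above the confirmation screen cutoff of 4.91%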
# GPR119 ag – activates human GPR119 in a GPR151 counter-screen; shares compounds with GPR151 activ; GPR119 PathHunter beta-arrestin cells, luminescence, 90 min; 0 = compound-well median, 100 = enzyme-acceptor control; activation, % at 11.2 µM; actives 0.3% (n = 6,700);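 active = mean percent activation in the counterscreen above 29.09%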;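 also: counterscreen on off-target GPR119 to flag nonselective hits from the GPR151 activator screen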
# Active calls of the source: *; . = no result given; ! = not confirmed by another sample. A selection: hits, their analogues and other compounds. The true share with any hit is near 3.4%.
SMILES,FBW7 activator,TEAD-YAP inh,GPR151 activ,MITF inh,GPR151 confirm,GPR119 ag
COc1cc(OC)cc(C(=O)Nc2cc(C(=O)N(C)Cc3ccccc3)ccc2N2CC3CC(C2)c2cccc(=O)n2C3)c1 (configuration not stated),0.0,-0.1,-0.3,-4.3,.,.
COc1ccc(-c2nnc(SCc3nc4ccccc4[nH]3)n2-c2ccccc2)cc1OC,0.2,-13.3,5.0*,-13.8,-0.6,-1.9
Cc1ccc([N+](=O)[O-])c(OCCN2CCNCC2)c1,0.2,3.1,0.0,46.8,.,.
NC(=O)c1cccc(N)c1,0.1,-8.9,6.2*!,-6.7,0.0,0.7
CC1=C(C(=O)NC2CCCCC2)C2(CCCCC2)OC1=O,-0.1,-5.6,6.2*,3.2,0.0,-9.2
Cc1nc(N/C(N)=N/S(=O)(=O)c2ccc3ccccc3c2)nc2ccccc12,0.0,-3.1,0.9,8.8,.,.
COc1cccc(CCNC(=O)C2CC23CCN(Cc2cccnc2)CC3)c1 (configuration not stated),0.2,2.1,-1.5,4.6,.,.
CCC(=O)NC(c1ccc2c(c1)OCO2)c1cc(Cl)c2cccnc2c1O (configuration not stated),-0.4,4.6,-0.6,13.7,.,.
c1cncc(CNc2nc(NCCN3CCOCC3)c3ncn(C4CCCCC4)c3n2)c1,0.0,8.7,0.6,10.7,.,.
CN1CCN(CC(O)COc2cccc3ccccc23)CC1 (configuration not stated),0.1,9.8,-0.5,8.8,.,.
O=C(CN(CCc1ccccc1)S(=O)(=O)c1cc(Cl)ccc1Cl)N1CCCC1,0.0,-3.1,18.0*,21.5,-0.1,-12.8
CCCC1(C)N=C(c2ccc(CC)cc2)CC(c2cc(Br)ccc2O)N1 (configuration not stated),0.2,-2.4,11.5*,12.2,-0.2,7.6
COCCCNC(=O)c1ccc(CNc2nc(=S)[nH]c3ccccc23)cc1,-0.1,-6.2,5.9*,-1.6,-0.1,9.6
O=C(N1CCOCC1)N1CCN(Cc2ccc3c(c2)OCO3)CC1,-0.1,10.6,6.1*,7.0,0.3,-4.4
CS(=O)(=O)N1CCN(C(=O)c2ccncc2)CC1,0.0,6.0,5.6*,0.9,-0.5,2.2
O=C(C1CCN(S(=O)(=O)c2cccc3cnccc23)CC1)N1CCc2ccccc21,-0.1,3.5,1.8,-4.5,.,.
COc1ccc(Nc2nnc(Cc3ccccc3Cl)c(=O)[nH]2)c(OC)c1,0.1,5.4,6.4*,-0.8,0.5,11.7
COc1ccc(CCNc2nc(-c3ccc(C(=O)NC4CC4)cc3)nc3c2ncn3-c2ccccc2)cc1,0.2,3.9,-2.2,16.5,.,.
Cc1ccc(CN=Cc2c(NCc3ccc(C)cc3)nc3ccccn3c2=O)cc1,-0.2,-16.4,5.3*,1.4,-0.2,-0.9
N#CC1=C(N)Oc2n[nH]c(-c3ccccc3)c2C1c1ccc(Cl)c([N+](=O)[O-])c1 (configuration not stated),0.1,-1.7,6.1*,-2.8,-0.1,3.1
O=C(CSc1nnc(NC(=O)c2ccccc2)s1)NCc1cccs1,-0.1,-18.1,-0.7,0.9,.,.
CCC1CN(CCC(=O)NCCc2nc3ccccc3[nH]2)Cc2cc(OC)ccc2O1 (configuration not stated),0.0,7.8,7.0*,-3.5,-0.1,1.1
COCCn1nnnc1C(c1cc2cccc(C)c2[nH]c1=O)N1CCCCC1 (configuration not stated),-0.1,4.7,5.2*,-0.5,0.1,0.6
Cc1cc(/C=C2\C(=O)NC(=S)N(c3ccc(F)cc3)C2=O)c(C)n1C1CC1,0.0,-4.6,5.3*,6.7,-0.8,-2.8
CC1=C(C(=O)Nc2cccc(C)n2)C(c2ccc(C)cc2)C2=C(CC(C)(C)CC2=O)N1 (configuration not stated),0.1,4.5,6.9*,15.7,0.7,9.4
SMILES,FBW7 activator,TEAD-YAP inh,GPR151 activ,MITF inh,GPR151 confirm,GPR119 ag
CCc1cccc(C)c1NC(=O)CSc1ncn[nH]1,0.3,3.5,7.4*,18.2,-0.2,-5.7
CSc1ccccc1NC/C=C/c1ccc([N+](=O)[O-])o1,-0.2,7.0,1.8,8.0,.,.
CCOc1ccc(C2C(C#N)=C(N)OC3=C2C(=O)CC(C)(C)C3)cc1 (configuration not stated),0.1,-0.1,8.0*,-5.1,-0.3,-9.9
Cc1nc(NC(C)c2ccccc2)cc(-c2ccccc2F)n1 (configuration not stated),0.1,1.8,5.8*,11.7,-1.6,-9.6
O=C(c1cccc(Cl)c1)N1N=C(c2ccco2)CC1c1ccco1 (configuration not stated),0.0,5.0,2.2,8.0,.,.
CC(=O)N1CCc2c(sc(NC(=O)C(C)(C)C)c2C(N)=O)C1,0.2,0.2,6.4*,2.1,-0.2,-3.7
CCOC(=O)C1=C(C)N=c2s/c(=C\c3ccco3)c(=O)n2C1c1ccc(C)cc1 (configuration not stated),-0.2,-0.5,-1.6,1.6,.,.
CCOc1cccc(C2CC(c3ccc(C)cc3)=NC(c3ccc(Cl)cc3)N2)c1O (configuration not stated),0.1,-44.9,-0.3,9.5,.,.
CCOC(=O)C1CCN(c2c(N3CCN(c4cccc(Cl)c4)CC3)c(=O)c2=O)CC1,0.1,-5.1,5.2*,3.0,-0.9,-16.0
COc1ccc(/C=C/C(=O)Nc2ccc(S(=O)(=O)N3CCCC3)cc2)cc1,-0.2,14.3,1.1,-4.4,.,.
COc1cc(Nc2nc3ccc(C(=O)NCCc4ccc(O)cc4)cc3s2)cc(OC)c1OC,-0.2,10.1,1.9,-17.0,.,.
O=C(CN(Cc1ccc(Cl)cc1)S(=O)(=O)c1ccccc1)N1CCN(c2ccccc2F)CC1,0.1,16.0,-0.3,3.3,.,.
CN1C(=O)c2cccc(NC(=O)c3ccc4ccccc4c3)c2C1=O,0.0,-0.1,7.6*,3.2,1.1,3.6
C/C(CC(=O)Nc1ccccc1Cl)=N\NC(=O)c1ccncc1,-0.2,8.8,9.1*,-2.2,-1.2,-10.4
CC(C)(C)NS(=O)(=O)c1ccc2nc(NC(=O)c3cccnc3)sc2c1,-0.1,-5.0,6.2*,-4.7,0.9,12.8
O=C(NCCN1CCCC1)C1(S(=O)(=O)c2ccc(Cl)cc2)CC1,0.2,5.2,0.8,-0.1,.,.
COc1cc2[nH]c(=O)c(C(=O)NCCO)c(O)c2cc1OC,-0.2,-0.3,1.3,-7.3,.,.
CCOC(=O)Cc1c(C)c2ccc(N(CC)CC)cc2oc1=O,1.1,-9.5,7.2*,-14.4,0.0,9.8
CCN1CCSc2ccc(C(=O)NCc3ccc(C)cc3)cc21,0.0,-5.7,6.4*,-7.0,-1.6,-20.3
CCC1CN(CCNC(=O)[C@H]2C[C@@H]3C=C[C@H]2C3)Cc2cc(OC)ccc2O1 (some centres not stated),0.5,2.5,-1.4,13.6,.,.
Cc1cccc2sc(NC(=O)CSc3nnc(N)s3)nc12,-0.1,8.0,-0.8,-5.5,.,.
CCOc1ccc(N2CC(NC(=O)NCc3ccc4[nH]c(C)cc4c3)CC2=O)cc1 (configuration not stated),-0.1,0.6,2.0,-1.6,.,.
COCCn1nnnc1C(c1ccc(F)cc1)N1CCN(Cc2ccccc2)CC1 (configuration not stated),0.3,5.6,4.3,-10.3,.,.
NC(=O)C(SCC(=O)O)c1ccc(Br)cc1 (configuration not stated),0.6,-2.6,0.3,14.7,.,.
CC[n+]1c(/C=C/N(C)c2ccccc2)oc(-c2ccccc2)c1-c1ccccc1,0.0,91.7*,5.7*,1.9,0.5,18.4
CC(C)(C)c1ccc(COc2ccccc2C(N)=O)cc1,0.1,-26.1,-0.9,-7.1,.,.
CCOc1ccc(-c2c(C#N)c(N)nc3sc(C(=O)c4ccc(C)cc4)c(N)c23)cc1,-0.1,-0.3,-0.1,7.7,.,.
Cc1cccc(N(Cc2c(F)cccc2Cl)S(C)(=O)=O)c1,0.7,6.4,6.9*,4.5,-0.6,-14.0
